Data as given in PubChem BioAssay AID624351 (Southern Research Specialized Biocontainment Screening …, 2012).
Screen size: about 2,400 compounds; about 1,400 (58%) were called active. So high a share suggests a set chosen from earlier hits. The list shows a part of the results. Values without a mark were called inactive.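 Rule for the calls: active = inhibition of 30% or more at any tested dose; inconclusive = primary hits over the limit that were never retested; inactive = the rest.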

Test: ADP Hunter readout inhibition without MgcRacGAP – biochemical, coupled enzyme counter-screen, artefact control for MgcRacGAP inhibitor project, dose response (AID 624351);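 note: signal is the ADP detection kit reading of free GDP without any GAP enzyme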;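 for inhibition: 0% = median positive control wells and 100% = median negative control wells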
Conditions: fluorescence, no MgcRacGAP; series mostly up to 80 µM; inhibition: at the top concentration
With `O=C1c2cccc(NCCCNCCO)c2C(=O)c2cccc(NCCCNCCO)c21` the “inhibition” value was 25.1%. With `Cc1cc(NC(=O)CN2CCN(C)CC2)no1` the “inhibition” value was 17.2%. In the case of `CC1(C)OC(=O)C(=Cc2ccc(-c3ccc(S(N)(=O)=O)cc3)o2)C(=O)O1`, the “inhibition” value is reported as -0.06%. For `O=C(COC(=O)c1ccccc1)Nc1ncc([N+](=O)[O-])s1`, the “inhibition” value was 5.57%. For `Cn1c(=O)[nH]c(=O)c2c1[nH]c(=S)n2Cc1ccc(Cl)cc1`, the IC50 was 22.2 µM (active). For `CCN(CC)CCCC(C)NC(=O)c1c(NC(=O)c2ccccc2)sc2c1CCCC2` (stereo not drawn), the “inhibition” value was 14.1%. For `Nc1nc2c(s1)CCc1ccccc1-2`, the IC50 was 48.5 µM (active). For `COc1cccc(/C=N/n2c(-c3n[nH]c4c3CCC4)n[nH]c2=S)c1O`, the IC50 was 54.6 µM (active). In the case of `COc1ccc2nc(C)cc(N/N=C/c3cccc(OC)c3O)c2c1`, the “inhibition” value is reported as 25%. For `CN(C)C=Nc1ccc2nc3c(cc2c1)[nH]c1ccccc13`, the IC50 was “inactive”. With `Cc1ccc2c(c1)cc(C(=O)NCc1ccccc1)n2C` the “inhibition” value was 1.98%. In the case of `CC(C)c1ccc(NC(=O)CNCC(c2ccccc2)N(C)C)cc1` (stereo not drawn), the “inhibition” value is reported as 18.8%. In the case of `COc1ccc2[nH]c3c(=O)n(Cc4ccc(C(=O)N5CCC(C(N)=O)CC5)cc4)c(=S)[nH]c3c2c1`, the IC50 is reported as 37.6 µM (active). In the case of `CCN(c1ccccc1)S(=O)(=O)c1ccc(Cl)c(NC(=O)CN(C)C2CCN(C)CC2)c1`, the “inhibition” value is reported as 10.9%. For `CC1(C)CNc2cc(N)ccc2S1`, the IC50 was 26.6 µM (active). With `Cc1csc(=O)n1CC(=O)OC(C)C(=O)Nc1ccc(N(C)C)cc1` (stereo not drawn) the IC50 was 56.8 µM (active). For `COc1ccc(C)cc1NCc1cccc(OC)c1OC`, the IC50 was 70.3 µM (active). In the case of `O=C(Cn1sc2ccccc2c1=O)Nc1ccc(F)cc1`, the “inhibition” value is reported as 6.79%. For `Nc1sc(-c2ccccc2)c(Cc2ccccc2)c1C(=O)O`, the IC50 was 70.5 µM (active). In the case of `C/C(=N\NC(=O)c1ccc(O)cc1)c1ccc2c(c1)Nc1ccccc1S2`, the IC50 is reported as 41.1 µM (active). For `COc1ccc2oc(=O)c(C(=O)Oc3ccc(NC(C)=O)cc3)cc2c1`, the “inhibition” value was 24.9%. With `O=[N+]([O-])c1cc([N+](=O)[O-])c2nonc2c1Nc1ccc(O)cc1` the IC50 was 44.7 µM (active). For `COc1cc(/C=N/NC(=O)C2CCN(CC(O)COCc3ccccc3)CC2)ccc1O` (stereo not drawn), the IC50 was 34.1 µM (active). With `O=[N+]([O-])c1ccc(C2CC(c3ccccc3)=Nc3ccccc3S2)cc1` (stereo not drawn) the “inhibition” value was 2.52%. With `Cc1ccc2c(c1)C(C)CC(C)(C)N2C(=O)CN1CCN(C)CC1` (stereo not drawn) the “inhibition” value was 25%. With `Nc1cc(SCc2ccc([N+](=O)[O-])cc2)ncn1` the “inhibition” value was -2%. With `COc1cc2c(cc1NCc1ccc3c(c1)OCO3)oc1ccccc12` the “inhibition” value was 13.4%. For `Cc1c(-c2ccccc2)sc(N)c1C(=O)N1CCOCC1`, the IC50 was 41.6 µM (active). In the case of `CN1CCCN(Cc2ccccc2C(F)(F)F)CC1`, the “inhibition” value is reported as 24.1%. In the case of `COC(=O)C(C(=O)OC)C(C)C(C(=O)OC)C(=O)OC`, the “inhibition” value is reported as 4.32%. With `COc1ccc2c(-c3ccccc3)cc(N3CCOCC3)nc2c1` the “inhibition” value was -30.5%. In the case of `Nc1ccc2c(c1)OC1(CCCC1)O2`, the IC50 is reported as 26 µM (active). In the case of `Oc1ccc(NC(=S)Nc2ccc(O)cc2)cc1`, the IC50 is reported as 46.5 µM (active). In the case of `CC(C)C1=Nc2cccc3cccc(c23)N1`, the IC50 is reported as 26.5 µM (active). In the case of `O=C1/C(=C/c2ccc(O)c(O)c2)Oc2cc(O)ccc21`, the IC50 is reported as 28.2 µM (active). In the case of `CCN(CC)c1ccc(NC(=O)C2CCCC2)cc1`, the IC50 is reported as 76.8 µM (active). For `COc1ccc(-n2cnc(=S)[nH]c2=S)cc1`, the “inhibition” value was 1.48%. In the case of `Cc1cccc(-n2c(=O)c3ccccc3n3c(=S)[nH]nc23)c1C`, the IC50 is reported as 34 µM (active). In the case of `COc1cc(/C=N/N=C(\N)c2nonc2N)ccc1O`, the IC50 is reported as 30.3 µM (active). For `COc1cc(/C=N/NC2=NCCCCC2)ccc1O`, the IC50 was 27.6 µM (active). For `CC(=O)C1=C(S(=O)(=O)c2ccc(C)cc2)CS(=O)(=O)C1`, the “inhibition” value was 6.22%. For `Cc1ccc(C)c(OCC(O)CN2CCC(C)CC2)c1C` (stereo not drawn), the “inhibition” value was 12.6%. In the case of `COc1cc(C=C2NC(=O)NC2=O)ccc1O`, the IC50 is reported as 19.4 µM (active). With `COc1ccc(/C=N/n2c(-c3n[nH]c4c3CCC4)n[nH]c2=S)c(OC)c1OC` the IC50 was 65.7 µM (active). In the case of `O=C(c1cccc(Cl)c1)N1CCN(Cc2ccncc2)CC1`, the “inhibition” value is reported as 23.4%. For `CCCCN(C)C(=O)C1CCN(Cc2cccc(OCc3ccccc3)c2)CC1`, the “inhibition” value was 12.6%. With `O=C(O)c1ccc(-c2ccc(/C=c3/sc4nc5ccccc5n4c3=O)o2)cc1Cl` the “inhibition” value was 7.6%. In the case of `COc1ccc(O)c(C(c2c(C)[nH][nH]c2=O)c2c(C)[nH][nH]c2=O)c1`, the “inhibition” value is reported as -23.8%. With `O=C1N=c2ccccc2=C1c1sc(Nc2ccc(O)cc2)nc1O` the “inhibition” value was 20.5%. In the case of `COc1cc(/C=C/C(=O)OCC(=O)NC(=O)NC(C)(C)C)ccc1O`, the IC50 is reported as 62.6 µM (active). In the case of `O=C(CCCC(=O)c1ccccc1)Nc1ccc(O)cc1`, the IC50 is reported as 18.2 µM (active). For `CN1CCCCCC1=Nc1ccccc1C#N`, the “inhibition” value was 22.3%. For `O=C(CN1CCCCCC1)NN(Cc1ccccc1)c1ccccc1`, the “inhibition” value was 13.4%. For `COc1ccc(CN(C)CCc2ccccn2)cc1OC`, the “inhibition” value was 20.1%. For `COc1cc(/C=C2/SC(=Nc3ccc(O)cc3)NC2=O)ccc1O`, the IC50 was 27.2 µM (active). For `COc1ccc(NC(=O)C(C)N2CCN(C)CC2)cc1` (stereo not drawn), the “inhibition” value was 25%. For `O=C(CCC(=O)Nc1ccc(F)cc1)N/N=C/c1ccc(O)cc1`, the IC50 was 71.3 µM (active). For `CC(=O)Nc1cccc(NC(=O)c2cccc(-c3ccc(O)cc3)c2)c1`, the IC50 was 59.1 µM (active). In the case of `CCOc1cc(/C=N/NC(=O)c2c(-c3ccccc3)noc2C)ccc1O`, the IC50 is reported as 60.4 µM (active). For `COc1ccc(CN2CCN(C(C)C(=O)N(C)Cc3cccc(F)c3)CC2)cc1OC` (stereo not drawn), the “inhibition” value was 22.3%. With `COc1ccc(O)c(/C=N/NC(=O)c2c(C)nnn2-c2nonc2N)c1` the “inhibition” value was 3.93%. For `O=C(COc1ccccc1[N+](=O)[O-])N/N=C/c1ccc(O)cc1`, the IC50 was 70.9 µM (active). For `N#CC1(Nc2ccc(-c3ccc(NC4(C#N)CCCC4)cc3)cc2)CCCC1`, the IC50 was 11.6 µM (active). For `Cc1cnc(C(=O)Oc2ccc(-c3ccccc3)cc2)cn1`, the “inhibition” value was 19.4%. For `CCn1c(SC(C)C)nnc1-c1cc(-c2ccccc2)sc1N`, the IC50 was 26.7 µM (active). In the case of `COc1cc(/C=N/N(C)c2ccccc2)cc(Cl)c1O`, the IC50 is reported as 37.7 µM (active). With `CSc1nc(O)c(/C=C2\C=Nc3ccccc32)[nH]1` the IC50 was 33.2 µM (active). In the case of `NS(=O)(=O)c1ccc(Nc2nc(-c3ccc(O)cc3O)cs2)cc1`, the IC50 is reported as 48.8 µM (active).
